Measurements taken from the supplement of paper PMC10849652.
Targets with a hit are over-represented here; the source holds about 7,900 in all. About 0.6% of all pairs of compound and target were hits.

Experiments:
Experiment in all cases: log2 fold change, soluble protein after heating vs DMSO (PISA); higher = thermal stabilisation; K562 cells, 10 uM, 30 min; active = over 0.2 and 3.5 SD of the protein, either way, in both replicates (recomputed)
[1] = compound: CC[C@@H]1C(=O)N(C)c2cnc(Nc3ccc(C(=O)NC4CCN(C)CC4)cc3OC)nc2N1C1CCCC1
Method in brief: (§1)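 K562 cells (2×10^6 cells/mL) were treated with 10 μM compound for 30 min, and aliquots were heated for 3 min over 48°C-58°C. Pooled aliquots were extracted in PBS with 0.5% NP-40 at 4°C, and the supernatant after 21,000xg for 90 min was measured by TMTpro 16plex LC-MS/MS with channel sums equalised. Reported thermal stability, relative to control samples and from duplicates, is a log2 fold change.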

volasertib = compound: CC[C@@H]1C(=O)N(C)c2cnc(Nc3ccc(C(=O)N[C@H]4CC[C@H](N5CCN(CC6CC6)CC5)CC4)cc3OC)nc2N1C(C)C [volasertib]
Method in brief: as §1

[2] = compound: CC[C@H](C)N1C=C(C2=C(C=C(C=C21)C3=CN=C(C=C3)N4CCNCC4)C(=O)NCC5=C(C=C(NC5=O)C)C)C
Method in brief: as §1

epoxomicin = compound: CC[C@H](C)[C@@H](C(=O)N[C@@H]([C@@H](C)O)C(=O)N[C@@H](CC(C)C)C(=O)[C@]1(CO1)C)NC(=O)[C@H]([C@@H](C)CC)N(C)C(=O)C [epoxomicin]
Method in brief: as §1

[3] = compound: CCn1c(C(=O)N(C2CC2)C2CC2)cc2c3c(ncn3C)c(Nc3cc(C)n(C)n3)nc21
Method in brief: as §1

[4] = compound: CCn1cc(-c2ccnc3[nH]c(-c4cccc(CN(C)C)c4)cc23)c(-c2ccc(NC(=O)N(C)C)cc2)n1
Method in brief: as §1

[5] = compound: CN(C)CC(=O)Nc1ccc2[nH]c(=O)c3ccccc3c2c1
Method in brief: as §1

rosiglitazone = compound: CN(CCOC1=CC=C(C=C1)C[C@H]2C(=O)NC(=O)S2)C3=CC=CC=N3 (racemic) [rosiglitazone]
Method in brief: as §1

[6] = compound: CN1C2=C(C3=C1C(=O)N(N=C3)CC4=CC(=CC=C4)N)SC(=C2)S(=O)C
Method in brief: as §1

[7] = compound: CN1CCC(CNc2ccc3ncc(-c4cccc(OC(F)(F)F)c4)n3n2)CC1
Method in brief: as §1

saracatinib = compound: CN1CCN(CCOc2cc(OC3CCOCC3)c3c(Nc4c(Cl)ccc5c4OCO5)ncnc3c2)CC1 [saracatinib]
Method in brief: as §1

sotrastaurin = compound: CN1CCN(c2nc(C3=C(c4c[nH]c5ccccc45)C(=O)NC3=O)c3ccccc3n2)CC1 [sotrastaurin]
Method in brief: as §1

alvocidib = compound: CN1CC[C@H](c2c(O)cc(O)c3c(=O)cc(-c4ccccc4Cl)oc23)[C@H](O)C1 [alvocidib]
Method in brief: as §1

Tubastatin A = compound: CN1CCc2c(c3ccccc3n2Cc2ccc(C(=O)NO)cc2)C1 [Tubastatin A]
Method in brief: as §1

[8] = compound: CNC(=O)C1=CC=CC=C1NC2=NC(=NC=C2Cl)NC3=C(C=C(C=C3)N4CCOCC4)OC
Method in brief: as §1

defactinib = compound: CNC(=O)c1ccc(Nc2ncc(C(F)(F)F)c(NCc3nccnc3N(C)S(C)(=O)=O)n2)cc1 [defactinib]
Method in brief: as §1

rucaparib = compound: CNCc1ccc(-c2[nH]c3cc(F)cc4c3c2CCNC4=O)cc1 [rucaparib]
Method in brief: as §1

[9] = compound: CNc1nc(-c2ccc3c(N)n[nH]c3c2)cc(N2C[C@@H](C(=O)NC3CCCCC3)CC[C@H]2C)n1
Method in brief: as §1

encorafenib = compound: COC(=O)N[C@@H](C)CNc1nccc(-c2cn(C(C)C)nc2-c2cc(Cl)cc(NS(C)(=O)=O)c2F)n1 [encorafenib]
Method in brief: as §1

[10] = compound: COC(=O)[C@H](CCSC)NC(=O)C1=C(C=C(C=C1)NC[C@H](CS)N)C2=CC=CC=C2
Method in brief: as §1

Measured: log2 fold change

INTS7 (UniProt Q9NVH2)
Sequence of UniProt Q9NVH2 (Q9NVH2 whole entry, looked up): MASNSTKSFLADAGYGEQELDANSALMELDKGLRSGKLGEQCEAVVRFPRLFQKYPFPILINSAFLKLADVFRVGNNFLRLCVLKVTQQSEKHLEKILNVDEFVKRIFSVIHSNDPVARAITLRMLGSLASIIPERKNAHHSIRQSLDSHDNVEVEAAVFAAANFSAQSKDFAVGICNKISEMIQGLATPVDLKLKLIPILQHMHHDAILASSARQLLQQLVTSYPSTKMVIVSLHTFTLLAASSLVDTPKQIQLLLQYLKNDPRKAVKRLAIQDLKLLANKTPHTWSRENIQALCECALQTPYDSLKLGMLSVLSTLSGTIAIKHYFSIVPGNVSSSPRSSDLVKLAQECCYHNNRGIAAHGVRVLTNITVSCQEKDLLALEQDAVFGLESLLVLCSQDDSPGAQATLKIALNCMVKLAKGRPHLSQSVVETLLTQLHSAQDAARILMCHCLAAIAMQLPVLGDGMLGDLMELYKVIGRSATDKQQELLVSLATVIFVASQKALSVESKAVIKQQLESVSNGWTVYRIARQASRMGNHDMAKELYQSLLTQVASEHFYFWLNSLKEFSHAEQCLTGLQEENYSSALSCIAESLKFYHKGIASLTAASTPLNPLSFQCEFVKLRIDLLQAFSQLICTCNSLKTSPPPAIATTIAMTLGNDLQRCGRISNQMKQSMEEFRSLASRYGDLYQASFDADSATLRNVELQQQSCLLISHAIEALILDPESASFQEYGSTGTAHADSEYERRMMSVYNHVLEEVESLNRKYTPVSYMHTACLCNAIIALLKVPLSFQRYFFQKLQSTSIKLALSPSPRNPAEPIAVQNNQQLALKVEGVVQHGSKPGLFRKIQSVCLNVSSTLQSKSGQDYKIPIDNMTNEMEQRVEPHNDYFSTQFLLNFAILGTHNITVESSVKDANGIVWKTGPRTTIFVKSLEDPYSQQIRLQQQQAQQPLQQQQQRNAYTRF
active: sotrastaurin -0.503 | [8] 0.529
inactive: [1] 0.035 | volasertib -0.313 | [2] 0.1 | epoxomicin -0.029 | [3] -0.119 | [4] -0.1 | [5] 0.038 | rosiglitazone 0.033 | [6] 0.069 | [7] 0.3 | saracatinib 0.035 | alvocidib -0.095 | Tubastatin A 0 | defactinib -0.096 | rucaparib 0.019 | [9] -0.003 | encorafenib 0.036 | [10] -0.019

KDELR2 (UniProt P33947)
Sequence of UniProt P33947 (P33947 whole entry, looked up): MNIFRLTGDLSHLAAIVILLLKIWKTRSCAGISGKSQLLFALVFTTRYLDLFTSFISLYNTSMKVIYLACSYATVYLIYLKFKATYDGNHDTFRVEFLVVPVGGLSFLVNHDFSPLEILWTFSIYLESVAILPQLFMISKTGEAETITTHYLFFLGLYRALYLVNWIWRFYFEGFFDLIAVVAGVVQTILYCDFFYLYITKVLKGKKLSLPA
inactive: [1] 0.033 | volasertib -0.18 | [2] -0.089 | epoxomicin -0.02 | [3] -0.031 | [4] -0.016 | [5] -0.125 | rosiglitazone 0.017 | [6] -0.063 | [7] 0.255 | saracatinib 0.094 | sotrastaurin 0.061 | alvocidib 0.018 | Tubastatin A -0.295 | [8] 0.04 | defactinib -0.004 | rucaparib -0.072 | [9] -0.058 | encorafenib -0.005 | [10] 0.023

LARP7 isoform 3 (UniProt Q4G0J3)
Sequence of UniProt Q4G0J3 (Q4G0J3 whole entry, looked up): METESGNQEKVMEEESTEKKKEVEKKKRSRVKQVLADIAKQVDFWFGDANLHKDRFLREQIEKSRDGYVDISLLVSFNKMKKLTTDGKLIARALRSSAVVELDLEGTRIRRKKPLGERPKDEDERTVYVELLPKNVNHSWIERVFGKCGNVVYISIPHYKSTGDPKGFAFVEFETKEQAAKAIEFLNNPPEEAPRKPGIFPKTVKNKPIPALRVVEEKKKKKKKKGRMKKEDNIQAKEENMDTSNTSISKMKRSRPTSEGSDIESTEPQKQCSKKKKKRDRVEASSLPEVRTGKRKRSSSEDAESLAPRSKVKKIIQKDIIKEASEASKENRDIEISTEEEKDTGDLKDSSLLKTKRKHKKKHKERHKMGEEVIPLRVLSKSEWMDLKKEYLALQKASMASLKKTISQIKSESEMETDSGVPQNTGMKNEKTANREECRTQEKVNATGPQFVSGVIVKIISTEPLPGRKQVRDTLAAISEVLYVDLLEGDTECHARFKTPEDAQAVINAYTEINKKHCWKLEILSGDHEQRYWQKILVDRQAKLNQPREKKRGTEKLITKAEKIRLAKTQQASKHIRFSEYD
active: alvocidib -0.234 | defactinib -0.328
inactive: [1] -0.047 | volasertib -0.155 | [2] 0.051 | epoxomicin -0.081 | [3] 0.034 | [4] -0.032 | [5] 0.064 | rosiglitazone 0.003 | [6] 0.014 | [7] -0.075 | saracatinib 0.015 | sotrastaurin -0.076 | Tubastatin A -0.002 | [8] -0.04 | rucaparib -0.164 | [9] 0.003 | encorafenib 0.034 | [10] -0.019

KDM3B (UniProt Q7LBC6)
inactive: [1] -0.164 | [2] 0.06 | epoxomicin 0.061 | [3] -0.024 | [4] 0.001 | [5] 0.043 | rosiglitazone 0.048 | [6] -0.049 | [7] -0.071 | saracatinib 0.01 | sotrastaurin -0.089 | alvocidib -0.091 | Tubastatin A -0.01 | [8] 0.072 | defactinib -0.161 | rucaparib -0.058 | [9] -0.093 | encorafenib 0.054 | [10] -0.029
active: volasertib -0.349

MAPK8 isoform 3 (UniProt P45983)
Sequence of UniProt P45983 (P45983 whole entry, looked up): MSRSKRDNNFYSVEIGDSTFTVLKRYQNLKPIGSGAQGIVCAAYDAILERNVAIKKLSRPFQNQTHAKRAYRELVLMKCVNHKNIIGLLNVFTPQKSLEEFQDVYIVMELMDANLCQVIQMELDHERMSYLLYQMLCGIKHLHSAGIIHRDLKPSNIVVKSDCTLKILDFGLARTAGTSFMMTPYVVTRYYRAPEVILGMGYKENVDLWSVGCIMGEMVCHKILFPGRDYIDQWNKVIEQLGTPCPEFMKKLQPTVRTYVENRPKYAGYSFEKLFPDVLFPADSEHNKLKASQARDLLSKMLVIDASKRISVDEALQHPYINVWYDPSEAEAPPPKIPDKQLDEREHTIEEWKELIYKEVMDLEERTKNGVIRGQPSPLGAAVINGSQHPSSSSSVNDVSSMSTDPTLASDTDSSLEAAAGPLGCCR
active: [8] 0.942
inactive: [1] -0.112 | volasertib -0.249 | [2] 0.003 | epoxomicin 0.117 | [3] -0.036 | [4] 0.006 | [5] 0.004 | rosiglitazone 0.095 | [6] 0.013 | [7] -0.054 | saracatinib -0.006 | sotrastaurin 0.052 | alvocidib 0.087 | Tubastatin A 0.009 | defactinib -0.009 | rucaparib 0.031 | [9] -0.07 | encorafenib 0.029 | [10] -0.029

MIF (UniProt P14174)
Sequence of UniProt P14174 (P14174 whole entry, looked up): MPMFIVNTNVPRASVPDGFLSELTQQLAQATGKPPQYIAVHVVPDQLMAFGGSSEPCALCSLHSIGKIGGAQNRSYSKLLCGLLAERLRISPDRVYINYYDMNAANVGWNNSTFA
inactive: [1] 0.025 | volasertib 0.021 | [2] -0.096 | [3] 0.015 | [4] 0.081 | [5] 0.025 | rosiglitazone -0.012 | [6] -0.038 | [7] 0.211 | saracatinib -0.029 | sotrastaurin -0.005 | alvocidib -0.001 | Tubastatin A -0.065 | [8] 0.82 | defactinib -0.019 | rucaparib 0.026 | [9] -0.105 | encorafenib -0.058 | [10] 0.06
active: epoxomicin 0.454

ILF2 (UniProt Q12905)
Sequence of UniProt Q12905 (Q12905 whole entry, looked up): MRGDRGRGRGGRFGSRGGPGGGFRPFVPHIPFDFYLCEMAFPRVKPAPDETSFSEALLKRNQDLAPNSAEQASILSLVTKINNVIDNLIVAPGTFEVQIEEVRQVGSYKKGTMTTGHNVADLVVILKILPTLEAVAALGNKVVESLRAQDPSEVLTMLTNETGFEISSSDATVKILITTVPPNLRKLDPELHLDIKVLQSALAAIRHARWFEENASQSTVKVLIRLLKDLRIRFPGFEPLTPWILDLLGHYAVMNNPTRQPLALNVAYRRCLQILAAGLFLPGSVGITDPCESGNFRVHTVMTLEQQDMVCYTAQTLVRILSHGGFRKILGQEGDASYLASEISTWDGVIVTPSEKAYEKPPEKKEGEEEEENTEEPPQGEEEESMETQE
active: defactinib 0.491
inactive: [1] 0.277 | volasertib 0.281 | [2] 0.029 | epoxomicin -0.186 | [3] -0.018 | [4] 0.2 | [5] -0.053 | rosiglitazone -0.099 | [6] 0.16 | [7] 0.352 | saracatinib 0.039 | sotrastaurin 0.041 | alvocidib 0.325 | Tubastatin A -0.058 | [8] 0.015 | rucaparib 0.19 | [9] 0.04 | encorafenib 0.028 | [10] 0.012

LRRFIP1 (UniProt Q32MZ4)
Sequence of UniProt Q32MZ4 (Q32MZ4 whole entry, looked up): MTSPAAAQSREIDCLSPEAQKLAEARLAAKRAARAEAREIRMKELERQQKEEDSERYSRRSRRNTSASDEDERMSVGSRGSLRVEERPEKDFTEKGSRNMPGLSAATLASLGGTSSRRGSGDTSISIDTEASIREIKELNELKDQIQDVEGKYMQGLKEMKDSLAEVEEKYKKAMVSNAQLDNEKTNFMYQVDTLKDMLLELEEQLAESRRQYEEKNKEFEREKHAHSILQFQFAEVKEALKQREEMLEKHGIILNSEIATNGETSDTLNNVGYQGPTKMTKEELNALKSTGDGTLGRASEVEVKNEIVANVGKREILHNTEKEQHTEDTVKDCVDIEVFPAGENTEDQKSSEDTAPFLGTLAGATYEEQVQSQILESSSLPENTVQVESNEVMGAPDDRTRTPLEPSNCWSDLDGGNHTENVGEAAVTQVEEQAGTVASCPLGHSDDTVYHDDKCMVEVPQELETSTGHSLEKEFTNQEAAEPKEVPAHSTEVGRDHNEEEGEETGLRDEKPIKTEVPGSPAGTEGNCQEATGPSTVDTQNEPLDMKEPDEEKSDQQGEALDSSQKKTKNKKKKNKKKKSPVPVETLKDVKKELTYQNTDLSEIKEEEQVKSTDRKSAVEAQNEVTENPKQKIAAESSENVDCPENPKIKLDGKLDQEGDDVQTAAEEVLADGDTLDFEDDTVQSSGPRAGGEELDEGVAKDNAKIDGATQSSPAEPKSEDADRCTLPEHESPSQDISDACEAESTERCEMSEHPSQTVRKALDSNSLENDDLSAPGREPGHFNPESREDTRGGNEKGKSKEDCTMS
inactive: [1] 0.06 | volasertib 0.099 | [2] -0.075 | epoxomicin -0.019 | [3] 0.019 | [4] 0.028 | [5] -0.004 | rosiglitazone -0.007 | [6] 0.011 | [7] 0.013 | saracatinib 0.017 | sotrastaurin 0.047 | alvocidib 0.014 | Tubastatin A -0.005 | [8] -0.009 | defactinib -0.01 | rucaparib -0.01 | [9] -0.034 | encorafenib -0.019 | [10] 0.022

MEAK7 (UniProt Q6P9B6)
Sequence of UniProt Q6P9B6 (Q6P9B6 whole entry, looked up): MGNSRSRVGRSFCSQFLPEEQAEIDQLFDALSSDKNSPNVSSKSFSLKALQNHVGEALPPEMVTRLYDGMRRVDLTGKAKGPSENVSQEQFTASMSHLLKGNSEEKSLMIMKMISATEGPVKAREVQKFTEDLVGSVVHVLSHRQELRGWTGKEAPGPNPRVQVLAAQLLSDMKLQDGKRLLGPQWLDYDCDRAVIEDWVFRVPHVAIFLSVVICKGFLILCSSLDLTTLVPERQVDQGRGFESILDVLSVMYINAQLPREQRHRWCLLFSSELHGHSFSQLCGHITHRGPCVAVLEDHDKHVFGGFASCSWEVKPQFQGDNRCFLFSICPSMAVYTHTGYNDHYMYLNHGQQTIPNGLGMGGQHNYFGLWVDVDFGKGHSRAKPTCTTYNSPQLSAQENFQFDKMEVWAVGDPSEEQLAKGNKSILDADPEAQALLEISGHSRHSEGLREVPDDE
active: volasertib -0.473
inactive: [1] -0.084 | [2] 0.039 | epoxomicin 0.067 | [3] -0.025 | [4] -0.03 | [5] -0.046 | rosiglitazone 0.103 | [6] -0.033 | [7] -0.097 | saracatinib 0.043 | sotrastaurin -0.004 | alvocidib -0.056 | Tubastatin A 0.028 | [8] -0.088 | defactinib -0.041 | rucaparib 0.008 | [9] 0.026 | encorafenib 0.02 | [10] 0.088

MEPCE (UniProt Q7L2J0)
inactive: [1] -0.07 | volasertib -0.209 | [2] 0.052 | epoxomicin -0.053 | [3] 0.009 | [4] -0.013 | [5] 0.061 | rosiglitazone -0.019 | [6] 0.007 | [7] -0.051 | saracatinib -0.019 | sotrastaurin -0.022 | alvocidib -0.112 | Tubastatin A -0.104 | [8] -0.052 | defactinib -0.192 | rucaparib -0.056 | [9] 0.049 | encorafenib 0.067 | [10] -0.077

KPNA1 (UniProt P52294)
Sequence of UniProt P52294 (P52294 whole entry, looked up): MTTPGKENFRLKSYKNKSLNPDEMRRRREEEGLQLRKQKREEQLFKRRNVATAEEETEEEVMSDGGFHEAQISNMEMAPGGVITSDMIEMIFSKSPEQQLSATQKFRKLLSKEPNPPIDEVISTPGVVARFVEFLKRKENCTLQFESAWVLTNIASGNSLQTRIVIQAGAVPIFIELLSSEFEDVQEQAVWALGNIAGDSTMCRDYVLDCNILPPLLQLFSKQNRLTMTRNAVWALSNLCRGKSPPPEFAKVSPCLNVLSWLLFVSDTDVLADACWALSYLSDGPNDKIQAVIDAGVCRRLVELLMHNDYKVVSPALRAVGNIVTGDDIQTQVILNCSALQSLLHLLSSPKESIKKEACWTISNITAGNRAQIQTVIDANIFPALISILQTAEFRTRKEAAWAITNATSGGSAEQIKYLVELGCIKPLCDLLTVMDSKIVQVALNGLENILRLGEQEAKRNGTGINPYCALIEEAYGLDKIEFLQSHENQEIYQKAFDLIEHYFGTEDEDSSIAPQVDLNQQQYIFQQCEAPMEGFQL
inactive: [1] -0.039 | [2] 0.115 | epoxomicin -0.051 | [3] 0.022 | [4] 0.004 | [5] 0.055 | rosiglitazone 0.055 | [6] 0.104 | [7] -0.082 | saracatinib -0.014 | sotrastaurin -0.174 | alvocidib -0.019 | Tubastatin A 0.021 | [8] 0.006 | defactinib -0.064 | rucaparib 0.151 | [9] -0.078 | encorafenib 0.197 | [10] 0
active: volasertib -0.312

MAGI1 (UniProt Q96QZ7)
inactive: [1] 0.041 | volasertib 0.031 | [2] 0.026 | epoxomicin -0.045 | [3] 0.005 | [4] 0.012 | [5] -0.041 | rosiglitazone 0.016 | [6] 0.014 | [7] -0.011 | saracatinib -0.013 | sotrastaurin -0.064 | alvocidib -0.019 | Tubastatin A -0.017 | [8] 0.021 | defactinib -0.007 | rucaparib 0.012 | [9] 0.024 | encorafenib 0.059 | [10] -0.009

LUC7L (UniProt Q9NQ29)
Sequence of UniProt Q9NQ29 (Q9NQ29 whole entry, looked up): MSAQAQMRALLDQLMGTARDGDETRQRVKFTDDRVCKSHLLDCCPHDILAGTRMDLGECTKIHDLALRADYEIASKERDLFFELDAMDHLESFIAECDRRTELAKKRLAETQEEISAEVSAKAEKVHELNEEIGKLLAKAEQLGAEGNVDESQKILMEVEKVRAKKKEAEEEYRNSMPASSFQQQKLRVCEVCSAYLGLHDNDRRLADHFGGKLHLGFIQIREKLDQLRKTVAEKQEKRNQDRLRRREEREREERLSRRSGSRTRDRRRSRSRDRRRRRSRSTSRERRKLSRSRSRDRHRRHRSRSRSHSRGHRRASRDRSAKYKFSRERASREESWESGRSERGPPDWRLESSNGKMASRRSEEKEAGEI
inactive: [1] 0.006 | volasertib -0.005 | [2] 0.005 | epoxomicin -0.052 | [3] 0.048 | [4] 0.01 | [5] -0.043 | rosiglitazone -0.003 | [6] 0.108 | [7] 0.052 | saracatinib -0.005 | sotrastaurin 0.056 | alvocidib 0.062 | Tubastatin A 0.006 | [8] -0.119 | defactinib 0.022 | rucaparib 0.076 | [9] -0.049 | encorafenib 0.039 | [10] 0.022

MAP3K4 isoform 2 (UniProt Q9Y6R4)
active: volasertib 0.398 | [4] -0.519
inactive: [1] 0.141 | [2] -0.013 | epoxomicin 0.007 | [3] 0 | [5] 0.013 | rosiglitazone 0.018 | [6] -0.018 | [7] 0.024 | saracatinib 0.077 | sotrastaurin 0.034 | alvocidib -0.093 | Tubastatin A -0.038 | [8] 0.153 | defactinib -0.008 | rucaparib 0.006 | [9] -0.002 | encorafenib -0.023 | [10] 0.029

KCT2 (UniProt Q8NC54)
inactive: [1] -0.312 | volasertib -0.076 | [2] -0.006 | epoxomicin -0.063 | [3] 0.089 | [4] -0.03 | [5] 0.064 | rosiglitazone 0.009 | [6] -0.051 | [7] -0.037 | saracatinib 0.027 | sotrastaurin 0.042 | alvocidib -0.095 | Tubastatin A -0.003 | [8] 0.096 | defactinib -0.088 | rucaparib -0.008 | [9] 0.031 | encorafenib 0.063 | [10] -0.036

KHDC4 (UniProt Q7Z7F0)
inactive: [1] -0.063 | [2] 0.107 | epoxomicin 0.036 | [3] -0.045 | [4] -0.057 | [5] 0.137 | rosiglitazone 0.035 | [6] 0.071 | [7] -0.014 | saracatinib -0.139 | sotrastaurin 0.027 | alvocidib -0.15 | Tubastatin A 0.052 | [8] 0.019 | defactinib -0.058 | rucaparib -0.058 | [9] 0.023 | encorafenib 0.008 | [10] -0.023
active: volasertib -0.236
